{"source": "PubChem BioAssay (NCATS)", "note": "Records with an inconclusive call do not appear. A call without a number means that no potency is given here. The source made the active and inactive calls. Calls come from the whole dose curve; as a rule, active = well fitted cell-killing curve with a large enough effect; inconclusive = small, poorly fitted or top-dose-only effect, or effect the other way; inactive = no such curve, though single readings can be large or run the other way. Potency is the fitted concentration of half-maximal effect."}
{"assay": "Quantitative High-Throughput drug screen in 47 multiple myeloma cell lines against the NCATS MIPE library collection: PE2_PLB cell viability assay (AID 1919869); note: nearly all actives have a fitted effect of over 35% in size", "settings": "PE2_PLB myeloma cells viability, ATP luminescence, 48 h; series mostly up to 45.8 µM", "summary_of_the_method": "(§1)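 Cells were exposed to library compounds for 48 hours, after which ATP was measured by CellTiter-Glo. Signal was taken as median relative luminescence units.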"}
{"smiles": "Cc1cnc(C(=O)O)c[n+]1[O-]", "Potency": "inactive"}
{"smiles": "Cc1cc(OCCCc2c(C(=O)O)n(Cc3cccnc3)c3c(-c4c(COc5ccc(N6CCN([S+](C)(=O)[O-])CC6)cc5)nn(C)c4C)cccc23)cc(C)c1Cl", "Potency": "18.7 µM (active)"}
{"smiles": "NC(=O)c1cnc(-c2ccc(C3(N)CCC3)cc2)c(-c2ccccc2)c1", "Potency": "5.9 µM (active)"}
{"smiles": "CCOC(CN1C(=O)[C@](CC(=O)Nc2ccc(C)cc2)(NC(=O)Nc2ccc(C)cc2)c2ccccc21)OCC", "Potency": "23.5 µM (active)"}
{"assay": "Quantitative High-Throughput drug screen in 47 multiple myeloma cell lines against the NCATS MIPE library collection: PCM6_Riken cell viability assay (AID 1919870); note: nearly all actives have a fitted effect of over 30% in size", "settings": "CellTiter-Glo ATP, 48 h; series mostly up to 45.8 µM", "summary_of_the_method": "as §1"}
{"smiles": "COc1cc(NC(=O)c2ccc(-c3ccc(Cl)cc3)o2)cc(OC)c1", "Potency": "5.9 µM (active)"}
{"smiles": "CCOC1OC(=O)C[C@H]1NC(=O)[C@@H]1CCCN1C(=O)[C@@H](NC(=O)c1ccc(N)c(Cl)c1)C(C)(C)C", "note": "(some centres undefined)", "Potency": "inactive"}
{"smiles": "Nc1ncnc2c1ncn2[C@@H]1O[C@H](CO)C[C@@H]1O", "Potency": "inactive"}
{"smiles": "CC=CCC=CCCC(=O)[C@H]1O[C@@H]1C(N)=O", "Potency": "20.9 µM (active)"}
{"smiles": "CC(C)C(=O)Oc1ccc(CO)cc1[C@H](CCN(C(C)C)C(C)C)c1ccccc1", "Potency": "inactive"}
{"smiles": "CN(C)c1cc(NC(=O)CNC(C)(C)C)c(O)c2c1C[C@@H]1C[C@H]3[C@H](N(C)C)C(=O)C(C(N)=O)=C(O)[C@@]3(O)C(=O)C1=C2O", "Potency": "inactive"}
{"smiles": "C[N+](C)(C)CC(=O)O", "Potency": "inactive"}
{"smiles": "O=C(O)C=Cc1ccc(O)c(O)c1", "Potency": "inactive"}
{"smiles": "O=C(NC1CCOCC1)c1ccc(-c2cc(-c3cn[nH]c3-c3ccccn3)ccn2)cc1", "Potency": "inactive"}
{"smiles": "CCC(=O)NC[C@H](Cc1ccc(OCCc2nc(-c3ccccc3)oc2C)cc1)NC(C)=CC(=O)c1ccc(C(F)(F)F)cc1", "Potency": "inactive"}
